Composite z-score, z-score and composite Z-score data for five compounds are collected here from PubChem BioAssay.

In test [1] the test system is Human papillomavirus type 1a protein E7 (residues 44-93). Description: HPV1a E7 fragment binders on microarrays, primary screen, biochemical, small-molecule microarray, residues 44-93, 635 nm fluorescence (AID 1108).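 Also: E7 fragment applied at 1 µg/mL in TBST for 1 h at 4 C; score combines spot fluorescence with its signal to noise ratio.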 The conditions noted are these: small-molecule microarray binding, fluorescence 635 nm; higher = more signal.
Test [2] is described as follows: modulators of HCV replicon luciferase signal, primary screen, HCV replication inhibitor project, Huh7 cells, luciferase reporter (AID 1109).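 Also: huh7 hepatoma cells harbouring a luciferase neomycin HCV replicon reporter; luciferase luminescence as measure of HCV replicon replication; test concentration not given here.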 The conditions noted are these: 48 h, higher = more signal.
Test [3] has as its target Left-right determination factor 2 (Homo sapiens) (UniProt O00292). Description: LEFTY2 binders on small-molecule microarrays, primary screen, biochemical, small-molecule microarray, 635 nm fluorescence scan (AID 1110). The conditions noted are these: LEFTY2 binding, higher = more signal.
The target of test [4] is Calmodulin-1 (Homo sapiens) (UniProt P0DP23). The experiment in a line: CALM1 binders on microarrays, EGTA buffer, profiling panel, biochemical, small-molecule microarray, Cy5-labelled CALM1 (AID 1111).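 Also: labelled calmodulin applied in Tris saline Tween buffer holding calcium plus EGTA and DTT.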 The conditions noted are these: Cy5-CALM1 binding fluorescence, higher = more signal.
For test [5] the target is unchanged. Description: calcium-bound CALM1 binders on microarrays, profiling panel, artefact control for SMM control-protein annotation, biochemical, small-molecule microarray, Cy5-labelled CALM1, plus calcium (AID 1112).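 Also: score merges spot fluorescence with signal to noise from triplicate slides.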 The note with it: Cy5-CALM1 binding fluorescence, higher = more signal.
A short description of test [6]: small-molecule microarray binders of probe aWnt5a, primary screen, biochemical, biotinylated probe, 635/667 nm fluorescence (AID 1113).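 Also: score merges 667 nm fluorescence intensity with signal-to-noise per printed feature.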 The conditions noted are these: higher = more signal.
Test [7] can be described thus: small-molecule microarray binders of probe aShh, primary screen, biochemical, biotinylated probe, 635/667 nm fluorescence (AID 1114).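 Also: probe is biotin-labelled aShh protein from a stem cell growth factor screen; measures binding of labelled protein to compounds printed on the slide; score merges feature fluorescence at 667 nm with signal-to-noise.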 The note with it: higher = more signal.
Test [8] is described as follows: small-molecule microarray binders of probe aNog, primary screen, biochemical, biotinylated probe, 635/667 nm fluorescence (AID 1115).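 Also: probe is biotinylated aNog protein used at 0.15 µg/mL for 1 h at 4 C; z-score combines 667 nm fluorescence of each spot with its signal to noise.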 The conditions noted are these: higher = more signal.
Test [9] has as its target Torsin-1A-interacting protein 1 (Homo sapiens) (UniProt Q5JTV8). Description: LAP1 binders from COS7 cell lysate, primary screen, small-molecule microarray, 635/667 nm fluorescence (AID 1116). The conditions noted are these: COS7-hLAP1 lysate binding, 635 nm fluorescence, higher = more signal.
Test [10] addresses Alpha-bungarotoxin (Bungarus multicinctus) (UniProt P60615). Description: alpha-bungarotoxin binders on microarray, profiling panel, artefact control for SMM control protein annotation, biochemical, small-molecule microarray, Alexa647 label, 635/667 nm fluorescence (AID 1117). The conditions noted are these: alpha-BTX-A647 binding fluorescence, higher = more signal.
For a further test, the target named is Albumin (Bos taurus) (UniProt P02769). Description: bovine serum albumin binders on microarray, profiling panel, artefact control for SMM control protein annotation, biochemical, small-molecule microarray, Alexa647 label, 635/667 nm fluorescence (AID 1118).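 Also: score merges 667 nm emission intensity and signal-to-noise per printed compound spot.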 The conditions noted are these: BSA-A647 binding, fluorescence 635 nm, higher = more signal.
Albumin (Bos taurus), sequence (P02769 whole entry, looked up): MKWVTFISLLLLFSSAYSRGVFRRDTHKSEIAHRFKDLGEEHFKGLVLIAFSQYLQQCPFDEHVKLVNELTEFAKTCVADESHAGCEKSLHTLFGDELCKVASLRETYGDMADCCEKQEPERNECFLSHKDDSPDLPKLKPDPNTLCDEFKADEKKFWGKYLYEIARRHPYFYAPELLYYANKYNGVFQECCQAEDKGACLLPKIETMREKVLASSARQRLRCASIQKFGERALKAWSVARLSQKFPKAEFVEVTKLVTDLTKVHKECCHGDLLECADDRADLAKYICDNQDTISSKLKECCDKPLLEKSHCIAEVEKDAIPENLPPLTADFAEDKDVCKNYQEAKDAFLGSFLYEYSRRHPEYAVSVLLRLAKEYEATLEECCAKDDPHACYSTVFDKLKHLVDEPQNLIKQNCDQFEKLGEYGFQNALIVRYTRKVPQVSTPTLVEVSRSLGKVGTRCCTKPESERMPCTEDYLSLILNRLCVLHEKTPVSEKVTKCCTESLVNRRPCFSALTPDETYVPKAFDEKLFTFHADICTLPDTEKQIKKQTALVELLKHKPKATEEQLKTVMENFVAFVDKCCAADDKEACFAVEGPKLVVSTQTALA
Test [11] can be described thus: small-molecule microarray binders of probe aXIP, primary screen, biochemical, NeuroSMM set, 635/667 nm fluorescence (AID 1119).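 Also: probe is the protein aXip251-270 applied at 1 µg/mL to compound-printed slides; binding of probe to printed compounds measured as 667 nm fluorescence plus signal to noise.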 The note with it: higher = more signal, called active from +8 up or from −8 down.
The nature of test [12]: small-molecule binders of probe aNOTCH3, primary screen, biochemical, small-molecule microarray, 635/667 nm fluorescence (AID 1120).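 Also: probe is a biotin-tagged antibody raised against NOTCH3 rather than NOTCH3 protein; score merges spot fluorescence near 667 nm with spot signal to noise.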 The note with it: higher = more signal.
Test [13] can be described thus: small-molecule binders of probe aNOTCH2, primary screen, biochemical, small-molecule microarray, 635/667 nm fluorescence (AID 1121).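 Also: score merges feature fluorescence read at 667 nm with its signal to noise.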 The note with it: higher = more signal.
Test [14] deals with Carbonic anhydrase 2 (Homo sapiens) (UniProt P00918). Description: CAII small-molecule binders, profiling panel, biochemical, small-molecule microarray, Alexa647-labelled CAII (AID 1122). The conditions noted are these: CAII-A647 binding fluorescence, higher = more signal.
Test [15] in a line: COS7 lysate on small-molecule microarray, probe aHis, 635 nm (AID 1123).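 Also: z-score combines 667nm fluorescence intensity with signal-to-noise per printed compound spot.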 The conditions noted are these: COS7 cell lysate, fluorescence, higher = more signal.
Test [16] is described as follows: compound binding in COS7 lysate, probe aLAP1, primary screen, cell lysate, small-molecule microarray (AID 1124).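 Also: lysate comes from COS7 cells expressing LAP1 and is applied at 0.3 µg/mL; score merges spot fluorescence near 667 nm with signal-to-noise over triplicate slides.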 The note with it: probe aLAP1, fluorescence, higher = more signal.
Another test concerns Sam68 (KHDRBS1). Description: Sam68 small-molecule binders, primary screen, biochemical, small-molecule microarray, 635 nm fluorescence (AID 1125).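 Also: score merges 667 nm channel intensity with signal to noise over triplicate slides.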 The note with it: small-molecule microarray binding, higher = more signal.
Test [17] has as its system Chordin-like protein 2 (CHRDL2). The experiment in a line: CHRDL2 small-molecule binders, primary screen, biochemical, small-molecule microarray, 635 nm fluorescence (AID 1126).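 Also: printed compound slides probed with Chrdl2 protein at 4 µg/mL for 1 h at 4 C; score merges 667 nm emission intensity with signal to noise over three replicate slides.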 The note with it: small-molecule microarray binding, fluorescence 635 nm; higher = more signal.
Test [18] has as its target Concanavalin-A (Canavalia ensiformis) (UniProt P02866). The experiment in a line: ConA small-molecule binders, primary screen, artefact control for SMM control protein annotation, biochemical, small-molecule microarray, Alexa647 label, 635 nm (AID 1127).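 Also: z combines 667 nm emission intensity with signal-to-noise across three replicate slides.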 The conditions noted are these: ConA-A647 binding fluorescence, higher = more signal.

The structures appear in SMILES notation. Activity calls are given as the source filed them.

Left-right determination factor 2 (Homo sapiens), sequence (O00292 whole entry, looked up): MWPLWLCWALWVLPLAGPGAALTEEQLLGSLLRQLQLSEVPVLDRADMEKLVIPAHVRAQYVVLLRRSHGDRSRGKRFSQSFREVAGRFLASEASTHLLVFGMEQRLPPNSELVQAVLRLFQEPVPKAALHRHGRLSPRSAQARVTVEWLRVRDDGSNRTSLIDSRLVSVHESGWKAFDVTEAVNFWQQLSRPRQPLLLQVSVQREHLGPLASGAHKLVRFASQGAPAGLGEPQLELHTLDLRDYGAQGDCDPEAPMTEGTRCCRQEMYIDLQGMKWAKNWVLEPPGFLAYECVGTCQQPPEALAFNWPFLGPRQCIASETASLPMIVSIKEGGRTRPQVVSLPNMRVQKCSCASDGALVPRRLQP
Concanavalin-A (Canavalia ensiformis), sequence (P02866 whole entry, looked up): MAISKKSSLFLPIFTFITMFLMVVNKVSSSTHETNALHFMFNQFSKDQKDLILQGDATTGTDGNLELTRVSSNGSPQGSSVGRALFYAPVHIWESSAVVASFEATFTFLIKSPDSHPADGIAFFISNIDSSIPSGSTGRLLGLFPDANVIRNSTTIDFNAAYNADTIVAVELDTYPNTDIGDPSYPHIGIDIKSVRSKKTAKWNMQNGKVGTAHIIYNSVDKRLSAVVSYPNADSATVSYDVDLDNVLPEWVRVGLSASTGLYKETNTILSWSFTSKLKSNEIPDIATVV
Alpha-bungarotoxin (Bungarus multicinctus), sequence (P60615 whole entry, looked up): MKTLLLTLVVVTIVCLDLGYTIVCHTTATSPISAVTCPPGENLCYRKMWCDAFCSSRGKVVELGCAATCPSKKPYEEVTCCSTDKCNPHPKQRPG
Torsin-1A-interacting protein 1 (Homo sapiens), sequence (Q5JTV8 whole entry, looked up): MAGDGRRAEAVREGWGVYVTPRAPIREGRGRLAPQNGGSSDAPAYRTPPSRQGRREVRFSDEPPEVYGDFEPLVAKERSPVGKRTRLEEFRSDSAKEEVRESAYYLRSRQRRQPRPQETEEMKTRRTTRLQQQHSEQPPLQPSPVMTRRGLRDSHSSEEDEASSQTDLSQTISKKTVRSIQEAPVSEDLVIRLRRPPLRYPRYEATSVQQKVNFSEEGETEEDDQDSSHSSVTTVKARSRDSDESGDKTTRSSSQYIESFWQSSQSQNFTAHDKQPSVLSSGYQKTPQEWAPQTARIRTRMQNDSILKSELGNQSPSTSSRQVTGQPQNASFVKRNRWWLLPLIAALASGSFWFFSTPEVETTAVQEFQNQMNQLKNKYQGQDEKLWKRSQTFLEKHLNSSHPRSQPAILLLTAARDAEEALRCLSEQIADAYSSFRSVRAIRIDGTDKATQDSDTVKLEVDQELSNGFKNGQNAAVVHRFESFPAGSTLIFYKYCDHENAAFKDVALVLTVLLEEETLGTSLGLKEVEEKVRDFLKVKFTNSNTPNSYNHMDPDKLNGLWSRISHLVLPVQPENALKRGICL

With `CN1C(=O)C2C=CC(C(O)c3ccc(F)cc3)N(NC(=O)OC(C)(C)C)C2C1=O` (stereo not given), the composite z-score in [1] is 1.36; in [3], -0.205; in test [4], 0.989; in test [5] it was 0.469; in test [6], -0.109; in test [7], 0.265. The composite z-score in [8] was 1.12; in test [9], -0.102; in test [10], 0.613; with Albumin (Bos taurus), 0.854; in test [12], 0.0155; in test [13], -0.0317. Besides, the composite z-score was 0.695 in [14]; 2.48 in [15]; 0.215 in test [16]; 1.03 in the test on Sam68 (KHDRBS1); -1.3 in test [17]; 0.923 in test [18]. This compound gave a z-score in test [2] of -0.428. Besides, the composite Z-score in [11] was 0.134 (inactive).
On to `COC(=O)C(CC#Cc1ccc2c(c1)[C@]1(C(=O)N2)[C@H](c2ccc(OCCO)cc2)N2[C@H](c3ccccc3)[C@H](c3ccccc3)OC(=O)[C@H]2[C@@H]1C(=O)N1CCN(c2ncccn2)CC1)C(=O)OC`, for which the composite z-score in test [1] was 0.233; in test [3], 1.28; in test [4], 1.48; in test [5], 0.43; in test [6] it was -0.0286; in test [7], 0.214. Moreover, the composite z-score in test [8] is -0.889; in [9], 1.2; in test [10] it was 1.3; with Albumin (Bos taurus), 0.621; in [12], 0.176; in test [13] it was 0.0296. In addition, the composite z-score worked out at 0.62 in test [14]; 1.71 in test [15]; 0.832 in test [16]; 1.3 with Sam68 (KHDRBS1); 0.441 in test [17]; 1.16 in test [18]. In addition, in [2], the z-score was -1.49. The composite Z-score in test [11] is 0.434 (inactive).
Take `COCCOC(=O)N1C(=O)[C@@]2(c3cc(C#CCC(C(=O)OC)C(=O)OC)ccc31)[C@H](c1ccc(OCCO)cc1)N1[C@H](c3ccccc3)[C@H](c3ccccc3)OC(=O)[C@H]1[C@@H]2C(=O)Nc1nc2ccccc2s1`: the composite z-score is 1.16 in test [1]; 0.423 in [3]; 1.05 in [4]; -0.0309 in [5]; -0.0202 in [6]; -0.0793 in [7]. In addition, the composite z-score in test [8] is -0.114; in test [9] it was 0.743; in [10] it was 1.06; in the test with Albumin (Bos taurus), -0.86; in [12] it was -0.0077; in [13] it was 0.15. In addition, the composite z-score in test [14] is 0.405; in test [15], 0.221; in [16] it was -0.157; in the test with Sam68 (KHDRBS1), 1.31; in test [17], 0.219; in [18] it was 1.11. The same compound returned a z-score in test [2] of -2.06. For the same compound, the composite Z-score in [11] was 0.575 (inactive).
With `CN1C(=O)C2C(C1=O)C1C=C(CCCO)C2C(c2cccs2)N1Cc1cc2c(cc1Br)OCO2` (stereo not given), the composite z-score in test [1] came to 1.44; in [3], 0.772; in test [4], 1.89; in [5] it was 0.658; in test [6], 0.184; in test [7] it was 0.131. Further, the composite z-score was -0.373 in [8]; 2.29 in test [9]; 1.7 in [10]; 1.01 in the test with Albumin (Bos taurus); 0.323 in [12]; -0.144 in test [13]. Besides, the composite z-score amounted to 0.805 in test [14]; 2.24 in [15]; 1.09 in test [16]; 1.3 with Sam68 (KHDRBS1); 0.171 in test [17]; 1.18 in test [18]. Further, in test [2], the z-score is -1.22. In addition, the composite Z-score in test [11] was 1.13 (inactive).
On to `COCCOC(=O)N1C(=O)[C@@]2(c3cc(C#CCNC(N)=O)ccc31)[C@H](c1ccc(OCCO)cc1)N1[C@H](c3ccccc3)[C@H](c3ccccc3)OC(=O)[C@H]1[C@@H]2C(=O)NC[C@H](O)c1ccccc1`, for which the composite z-score in test [1] was 1.26; in test [3], 0.799; in test [4], 1.22; in [5], 0.226; in test [6], -0.0792; in [7], -0.138. Also, the composite z-score in [8] is 1.21; in test [9], 0.878; in test [10] it was 1.61; in the test with Albumin (Bos taurus) it was 0.633; in test [12] it was 0.206; in test [13] it was -0.013. Moreover, the composite z-score was 0.225 in [14]; 0.0755 in [15]; 0.442 in [16]; 1.29 with Sam68 (KHDRBS1); 0.84 in [17]; 1.14 in test [18]. For the same compound, in test [2], the z-score is -0.711. Moreover, the composite Z-score in test [11] was -0.524 (inactive).
